{"source": "PubChem BioAssay AID504408", "about": "(Broad Institute, 2011)", "note": "In all, about 300,000 compounds went through this assay and about 5,200 (1.7%) were called active. Many of the other results were omitted from the sample, so actives are more common in it than they were. Unmarked numbers belong to inactive results.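 Rule for the calls: active = mean replicate activation of at least 50% with a set share of replicates each reaching 50%; inconclusive = only one of those two conditions met; inactive = mean below 50% and too few replicates reaching it.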", "data": [{"assay": "HSF-1 response element luciferase induction – NIH3T3-HGL cells, MG132 stress, luminescence, single point, primary screen (AID 504408);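 note: 0% = median of the neutral control wells and 100% = twice that signal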", "settings": "NIH3T3-HGL HSF-1 luciferase reporter, MG132, 8 h; at 9 µM; stronger effect = higher value; 100% = twice DMSO control signal", "values": [{"smiles": "COc1ccc(CNC(=O)CNC(=O)c2sc3ccccc3c2Cl)cc1OC", "activation": "5.99%"}, {"smiles": "COc1ccc2[nH]c(=O)c(-c3noc(-c4ccc(F)cc4)n3)cc2c1", "activation": "25.7%"}, {"smiles": "CC(=NCc1ccc2c(c1)OCO2)C1=C(O)c2ccccc2C1=O", "activation": "33.7%"}, {"smiles": "Cc1cccn2c(=O)nc(SCC(=O)NCc3ccccc3Cl)nc12", "activation": "0.293%"}, {"smiles": "Cc1ccc(-c2c3c(=O)n(C)c(=O)n(C)c3cn2-n2cnnc2)cc1", "activation": "89.3% (active)"}, {"smiles": "O=C(Nc1ccc(N2CCCCC2)cc1)c1cc(S(=O)(=O)N2CCOCC2)ccc1F", "activation": "12.6%"}, {"smiles": "O=C1C=C(c2ccc(Cl)cc2)C(=O)N1Nc1ccccc1", "activation": "82% (active)"}, {"smiles": "CCCCC(=O)Nc1cc(C)c2c(=O)oc3ccccc3c2n1", "activation": "6.46%"}, {"smiles": "COC(=O)CN1C(=S)N(c2ccccc2)C(=O)C1CC(=O)Nc1ccc(Cl)cc1", "note": "(stereo not drawn)", "activation": "4.42%"}, {"smiles": "COc1cc(/C=N/Nc2nc3ccccc3s2)ccc1O", "activation": "193% (active)"}, {"smiles": "Cc1ccc(NC(=S)Nc2ncccc2C)c(C)c1", "activation": "56.7% (active)"}, {"smiles": "Cc1sc2ncnc(N3CCC(C(=O)Nc4nc5ccc(Cl)cc5s4)CC3)c2c1C", "activation": "8.18%"}, {"smiles": "O=C(CCN1C(=O)c2ccccc2C1=O)C1=NN[C@@H]2C(=O)N(c3ccc(F)cc3)C(=O)[C@H]12", "activation": "67.2% (active)"}, {"smiles": "O=C(Nc1nc(-c2ccco2)c(-c2ccco2)s1)c1ccco1", "activation": "70.1% (active)"}, {"smiles": "O=C(NCCc1ccco1)C(=O)NCCC1CCCCN1S(=O)(=O)c1ccccc1", "note": "(stereo not drawn)", "activation": "3.12%"}, {"smiles": "CCCCCCCNC(=O)C1(CC2CC(c3cccc(Br)c3)=NO2)CCN(C(=O)c2cc(OCC)c(OCC)c(OCC)c2)CC1", "note": "(stereo not drawn)", "activation": "4.29%"}, {"smiles": "O=C(CSc1cccc2cccnc12)N/N=C/c1cccnc1", "activation": "161% (active)"}, {"smiles": "CCN(CC(=O)Nc1c(F)cccc1F)C(=O)c1ccc(S(=O)(=O)N2CCCCC2)cc1", "activation": "-12.7%"}, {"smiles": "CCC(CC)NC(=O)CSc1nnc(-c2c[nH]c3ccccc23)o1", "activation": "12.5%"}, {"smiles": "CN(N)c1nc(N2CCCC2)nc(N2CCCC2)n1", "activation": "-5.13%"}, {"smiles": "CN1C(C(=O)NCc2ccco2)CC2Cn3c(nc4ccccc43)C21", "note": "(stereo not drawn)", "activation": "-8.57%"}, {"smiles": "O=C(NCCNc1ccccc1[N+](=O)[O-])c1ccccc1F", "activation": "55.9% (active)"}, {"smiles": "Cn1ccsc1=NC(=O)c1cc(S(=O)(=O)N2CCOCC2)ccc1Cl", "activation": "0.095%"}, {"smiles": "COc1ccc2nc(SCc3ccccc3)nc(C)c2c1", "activation": "68.9% (active)"}, {"smiles": "CCCSc1nc2[nH]ncc2c(=O)[nH]1", "activation": "-12.9%"}, {"smiles": "COc1ccc(NC(=O)CCC(=O)N2CCN(S(=O)(=O)c3ccc(C)cc3)CC2)c(OC)c1", "activation": "-9.72%"}, {"smiles": "COc1ccccc1C(=O)Nc1cccc(C(=O)N2CCOCC2)c1", "activation": "8.16%"}, {"smiles": "Cc1ccc(C(=O)NNC(=O)c2ccncc2)cc1S(=O)(=O)N1CCCCC1", "activation": "-9.07%"}, {"smiles": "O=C(NC1CCCCC1)c1cc(C2CC2)on1", "activation": "24.7%"}, {"smiles": "COc1ccc(C(=O)c2c3ccc([N+](=O)[O-])cc3[n+]([O-])n2CCCN)cc1", "activation": "11.6%"}, {"smiles": "Cc1ccc(C(=O)/C=C/c2c(C)nn(-c3ccccc3)c2Cl)cc1", "activation": "42.3%"}, {"smiles": "COc1ccc(-n2c(SCC(=O)NCc3ccco3)nnc2-c2c[nH]c3ccccc23)cc1", "activation": "7.75%"}, {"smiles": "COCn1c(COc2ccccc2)nc2ccccc21", "activation": "23.9%"}, {"smiles": "COc1cccc(COC(=O)C2CCN(S(=O)(=O)c3cccs3)CC2)c1OC", "activation": "1.63%"}, {"smiles": "COc1ccc(C(=O)NCC(c2ccco2)N2CCc3ccccc32)cc1OC", "note": "(stereo not drawn)", "activation": "2.97%"}, {"smiles": "COc1ccccc1-n1nnnc1S(=O)(=O)Cc1ccc(Cl)cc1", "activation": "235% (active)"}, {"smiles": "COc1ccc(/C=N/NC(=O)c2cccc(C(F)(F)F)c2)cc1", "activation": "0.104%"}, {"smiles": "Cc1ccc(C(=O)Nc2ccc(C)c(S(=O)(=O)N(C)C)c2)s1", "activation": "78.5% (active)"}, {"smiles": "NC(=O)C1CCN(C(=O)c2cn(-c3ccccc3)nc2-c2cccnc2)CC1", "activation": "32.4%"}, {"smiles": "COc1ccc(S(=O)(=O)N2CCOCC2)cc1NC(=O)COc1ccccc1", "activation": "-3.48%"}, {"smiles": "CCOC(=O)C1=C(c2ccccc2)NC(=S)NC1c1ccc(Cl)cc1", "note": "(stereo not drawn)", "activation": "63.5% (active)"}, {"smiles": "COc1cc(NS(=O)(=O)c2ccc3ccccc3c2)c2ncccc2c1", "activation": "-10.7%"}, {"smiles": "COc1cc(SC)ccc1C(=O)Nc1cc(C)ccn1", "activation": "55.7% (active)"}, {"smiles": "S=C(c1ccc(-c2ccccc2)o1)N1CCCCC1", "activation": "63.6% (active)"}, {"smiles": "CCCCN(C(=O)CSCC(=O)Nc1ccc(OC)cc1)c1c(N)n(CCC)c(=O)[nH]c1=O", "activation": "-4.27%"}, {"smiles": "CCOC(=O)C1=C(CN2CCc3ccccc32)NC(=O)NC1c1cc(C)ccc1C", "note": "(stereo not drawn)", "activation": "15.2%"}, {"smiles": "Fc1ccc(CSc2nnc(-c3cc4c(s3)-c3ccccc3CC4)o2)cc1", "activation": "21.9%"}, {"smiles": "O=C(CCCN=C1NS(=O)(=O)c2ccccc21)OCC(=O)c1ccc(F)c(F)c1", "activation": "-1.2%"}, {"smiles": "O=C(CCNC(=O)c1ccc(Br)cc1)Nc1cccc(S(=O)(=O)N2CCCCC2)c1", "activation": "23.3%"}, {"smiles": "Cc1ccc(S(=O)(=O)CCC(=O)OCC(=O)N(C)C2CCS(=O)(=O)C2)cc1", "note": "(stereo not drawn)", "activation": "2.33%"}, {"smiles": "O=C(NCC(c1ccco1)N1CCc2ccccc2C1)c1ccccc1Cl", "note": "(stereo not drawn)", "activation": "6.39%"}, {"smiles": "Cc1nc(-c2ccc(Cl)cc2)sc1C(=O)NN", "activation": "-2.26%"}, {"smiles": "COc1ccc(C(=O)n2nc(-c3ccc(Cl)cc3)nc2N)cc1OC", "activation": "71.9% (active)"}, {"smiles": "COC(=O)CSc1nc(C)c2ccc(OC)cc2n1", "activation": "17.7%"}, {"smiles": "N#C/C(=C(\\O)CCl)c1nnc2n1CCCCC2", "activation": "-4.83%"}, {"smiles": "COC(=O)c1c(NC(=O)CN(c2ccc(C)c(C)c2)S(C)(=O)=O)sc2c1CCCC2", "activation": "31.3%"}, {"smiles": "O=C(COc1ccccc1)Nc1cc2c3c(c1)CC(=O)N3CCC2", "activation": "5.75%"}, {"smiles": "Cc1ccc(-c2csc(NC(=O)C3=COCCO3)n2)cc1C", "activation": "31.4%"}, {"smiles": "O=C(NCc1ccco1)c1sc2cccc(F)c2c1Cl", "activation": "27.8%"}, {"smiles": "CC(=O)Nc1ccc(C(=O)NNC(=O)CCCCC(=O)NNC(=O)c2ccc(NC(C)=O)cc2)cc1", "activation": "0.0985%"}, {"smiles": "CCc1nnc(SCc2cccc(F)c2)nc1CC", "activation": "-33.8%"}, {"smiles": "Cc1ccc(S(=O)(=O)NCCC(=O)NNC(=O)C2COc3ccccc3O2)cc1", "note": "(stereo not drawn)", "activation": "5.45%"}, {"smiles": "CSc1ncc(Sc2ccccc2)c(C(=O)O)n1", "activation": "21.8%"}, {"smiles": "COc1cccc(CNC(=O)C(=O)NCCC2CCCCN2S(=O)(=O)c2ccc(C)cc2)c1", "note": "(stereo not drawn)", "activation": "-8.41%"}, {"smiles": "Cc1cc(CO)nn1-c1ccc([N+](=O)[O-])cc1", "activation": "-10.6%"}, {"smiles": "CCN1C(=O)[C@H]2[C@@H](c3ccc(C)cc3)N3C(=O)N(c4cccc(Br)c4)C(=O)[C@@]3(CC)[C@H]2C1=O", "activation": "-10.8%"}, {"smiles": "CCOc1ccc2ccccc2c1/C=N/NC(=O)c1c(C)cc(C)[nH]c1=O", "activation": "23.9%"}, {"smiles": "Cc1ccc(NC(=O)c2cc3ccccc3o2)cc1", "activation": "51.6% (active)"}, {"smiles": "Cc1ccc(C(=O)NC2CCCC(C)C2C)cc1S(=O)(=O)N1CCCCC1", "note": "(stereo not drawn)", "activation": "2.09%"}, {"smiles": "COc1ccc(NC(=O)CN(C)C(=O)c2ccc(NC3CC3)c([N+](=O)[O-])c2)cc1", "activation": "5.08%"}, {"smiles": "O=C(NCCC1CCCCN1S(=O)(=O)c1ccc(F)cc1)C(=O)NC1CC1", "note": "(stereo not drawn)", "activation": "3.8%"}, {"smiles": "CN(C(=O)CN1C(=O)NC(C)(CCc2ccccc2)C1=O)c1ccccc1", "note": "(stereo not drawn)", "activation": "5.79%"}, {"smiles": "CCn1c2ccccc2c2cc(NC(=O)COC(=O)c3ccccc3Br)ccc21", "activation": "15.8%"}, {"smiles": "COc1ccc(F)cc1S(=O)(=O)Nc1ccc2c(c1)OCO2", "activation": "53.7% (active)"}, {"smiles": "C=CCN1C(=O)C(Cc2cccc(Cl)c2)S/C1=N/N=C/c1ccco1", "note": "(stereo not drawn)", "activation": "23.1%"}, {"smiles": "COCCn1c(SCC(=O)N2CCCCCC2)nc2c(c1=O)SCC2", "activation": "2.01%"}, {"smiles": "COn1c(-c2ccc(Cl)cc2Cl)nc2ncccc21", "activation": "22.3%"}, {"smiles": "CCCN(CCC)c1nc2c(C)cccn2c(=O)c1/C=C1/SC(=S)N(Cc2ccco2)C1=O", "activation": "99% (active)"}, {"smiles": "Cc1ccccc1NC(=O)c1ccccc1NS(=O)(=O)c1cccc2cccnc12", "activation": "-9.95%"}, {"smiles": "COc1ccc(-c2csc(Nc3ccccn3)n2)cc1", "activation": "57.4% (active)"}, {"smiles": "Cc1c(C(=O)OCC(=O)N2CCCC2=O)oc2ccccc12", "activation": "16.8%"}, {"smiles": "COc1ccc(NC(=O)CN(C)C(=O)c2cccc(S(=O)(=O)N3CCN(c4ccccc4)CC3)c2)cc1", "activation": "14.8%"}, {"smiles": "Cc1ccc(-c2nnn(CC(=O)N(Cc3ccco3)C(C(=O)NC(C)(C)C)c3ccncc3)n2)o1", "note": "(stereo not drawn)", "activation": "10.4%"}, {"smiles": "Cc1cc(N/C=C\\C(=O)c2ccc(Cl)c(Cl)c2)no1", "activation": "54.6% (active)"}, {"smiles": "Cc1cccc(NC(=O)NC(=S)NC(=O)c2ccccc2)c1", "activation": "13.9%"}, {"smiles": "CC1CCN(C(=O)COC(=O)c2cc(S(=O)(=O)N3CCOCC3)ccc2Cl)CC1", "activation": "-3.43%"}, {"smiles": "COc1ccc(NS(=O)(=O)c2ccc(C)c(C(=O)N(C)Cc3ccc(OC)cc3OC)c2)cc1", "activation": "-13.6%"}, {"smiles": "O=C(CN1C(=O)NC2(CCCC2)C1=O)OCCOc1ccc(F)cc1", "activation": "3.21%"}, {"smiles": "COc1ccccc1OCC(=O)Nc1ccccc1C(=O)NC1CC1", "activation": "6.1%"}, {"smiles": "Cc1cccc(NC(=O)c2cc([N+](=O)[O-])ccc2N2CCN(C)CC2)c1", "activation": "13.9%"}, {"smiles": "Cc1ccc(F)c(NC(=O)CCOc2ccccc2C)c1", "activation": "7.19%"}, {"smiles": "Cc1ccc(NC(=O)C(C)OC(=O)Cc2c[nH]c3ccccc23)cc1S(=O)(=O)N1CCOCC1", "note": "(stereo not drawn)", "activation": "13%"}, {"smiles": "O=C(NNC(=O)c1ccc(Cl)cc1Cl)c1cccs1", "activation": "25.3%"}]}]}
